In PubChem BioAssay AID2156 (Johns Hopkins Ion Channel Center, 2009):
The campaign covered roughly 310,000 compounds. About 3,400 (1.1%) were called active. The sample holds actives, similar compounds and a random draw of the others, so the mix is not that of the screen.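 Rule for the calls: active = fluorescence ratio B-score at most minus 3 library SDs, with starting brightness B-score within 2 library SDs (cut at about -5.5 in these data); inactive = the rest, inconclusive results apart.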

These molecules were tested against Potassium voltage-gated channel subfamily KQT member 2 (Rattus norvegicus) (UniProt O88943) (assay: rat KCNQ2 potassium channel inhibitors, primary screen, cell-based, CHO-K1, FluxOR thallium flux, B-score (AID 2156)). Details: 20 min, at 10 µM; active compounds read low.
Chain of Potassium voltage-gated channel subfamily KQT member 2 (Rattus norvegicus) (O88943 whole entry, looked up): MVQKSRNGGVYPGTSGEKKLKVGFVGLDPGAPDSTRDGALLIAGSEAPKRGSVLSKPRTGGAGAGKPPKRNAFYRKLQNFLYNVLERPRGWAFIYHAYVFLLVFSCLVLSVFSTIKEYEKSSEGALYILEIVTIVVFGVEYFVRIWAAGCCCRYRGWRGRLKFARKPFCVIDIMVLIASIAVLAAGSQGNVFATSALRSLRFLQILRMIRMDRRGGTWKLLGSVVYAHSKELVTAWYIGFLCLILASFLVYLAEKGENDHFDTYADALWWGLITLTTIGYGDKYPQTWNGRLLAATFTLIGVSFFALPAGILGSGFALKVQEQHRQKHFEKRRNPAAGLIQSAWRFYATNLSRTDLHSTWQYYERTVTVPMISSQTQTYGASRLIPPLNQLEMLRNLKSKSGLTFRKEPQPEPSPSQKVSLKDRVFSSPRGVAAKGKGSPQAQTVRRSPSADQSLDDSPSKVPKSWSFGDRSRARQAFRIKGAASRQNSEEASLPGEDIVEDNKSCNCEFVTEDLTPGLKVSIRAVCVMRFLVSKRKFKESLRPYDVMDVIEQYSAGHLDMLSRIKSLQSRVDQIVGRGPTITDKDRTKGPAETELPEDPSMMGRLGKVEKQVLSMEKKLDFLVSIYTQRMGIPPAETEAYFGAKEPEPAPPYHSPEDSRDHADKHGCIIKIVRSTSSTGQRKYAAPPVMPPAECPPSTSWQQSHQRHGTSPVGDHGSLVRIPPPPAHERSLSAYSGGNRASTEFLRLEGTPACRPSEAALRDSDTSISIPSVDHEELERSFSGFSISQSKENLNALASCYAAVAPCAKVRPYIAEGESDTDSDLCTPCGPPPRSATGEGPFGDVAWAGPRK

B-score, active:
CC(C)n1c(NCc2c[nH]c3ccccc23)nc2ccccc21 -8.14, Cc1cc2oc3ccc(NCCC4CCCN4C)cc3c(=O)c2cc1C (configuration not stated) -6.02, C=CCn1c(SCC(=O)/C(C#N)=C(\C)N)nc2sc(C)c(C)c2c1=O -7.77, CCC(C)n1c(-c2cc(OC)c(OC)c(OC)c2)nc2nc3ccccc3nc21 (configuration not stated) -6.81, Cc1ccc(N2C(=O)C3C(c4ccccc4)(C2=O)C3(c2ccccc2)c2ccccc2)cc1 (configuration not stated) -9.48, O=C1Nc2cc(C(=O)N3CCC(N4CCCCC4)CC3)ccc2S/C1=C\c1ccccc1 -6.65, O=C(Nc1cccc(F)c1)NC1CCCc2ccccc21 (configuration not stated) -5.61, COc1cc(/C=C/C(=O)N2c3ccccc3Sc3ccc(C(F)(F)F)cc32)cc(OC)c1OC -7.31, CC12CCC(C(=O)N3CCN(c4ncccn4)CC3)(c3nc4ccccc4nc31)C2(C)C (configuration not stated) -6.6, CC(C)c1ccccc1OCC(O)CN(CC(O)COc1cccc2ccccc12)C(C)C (configuration not stated) -6.3, COc1cccc(COc2ccc(N(C)S(=O)(=O)c3ccccc3)cc2)c1 -8.25, Cc1cc(C)c2[nH]c(=O)c(C(c3nnnn3Cc3ccc4c(c3)OCO4)N3CCCC3)cc2c1 (configuration not stated) -6.38, Cc1cccc(-n2cc(CN3CCN(C(=O)c4ncn[nH]4)CC3)c(-c3cccc(F)c3)n2)c1 -8.35, CC1CN(c2nc(-c3ccccc3)nnc2-c2ccccc2)CC(C)O1 (configuration not stated) -6.3, O=C(Nc1ccc(Cl)c(Cl)c1)N1CC=C(c2ccccc2)CC1 -8.43, CCc1ccc2ncc(C(=O)c3ccccc3)c(N3CCOCC3)c2c1 -9.81, CC(C)N(C(=O)CSc1nc(COc2ccccc2)nc2ccccc12)C(C)C -7.53

B-score, inactive:
CC[C@@]12C(=O)N(c3ccccc3)C(=O)N1[C@H](c1ccc(Br)cc1)[C@@H]1C(=O)N(C(C)(C)C)C(=O)[C@@H]12, Cc1ccc2c(c1)N(C(=O)CCC(=O)NCc1cccnc1)CCO2 -0.11, COc1cc(-c2n[nH]c(=S)n2Cc2ccccc2)cc(OC)c1OC -0.07, CCOc1ccc(NC(=O)N(CCC(C)C)C(C)c2ccco2)cc1 (configuration not stated) -2.46, COc1ccc(-c2nc(N)ncc2-c2ccc(Cl)cc2)c(O)c1 -0.21, CN(CC(=O)Nc1ccccc1Cl)C(=O)c1ccccc1SCC(=O)N1CCCC1 -0.59, COC(=O)[C@H](Cc1ccccc1)NC(=O)[C@@H]1C[C@H]1[C@@H](NC(=O)OCc1ccccc1)c1ccccc1, COc1ccc(C2CC(c3cccs3)=NN2C(=O)CCC(=O)O)cc1OC (configuration not stated), CC(C)CC(N=C1NC(C)(C)Cc2ccccc21)C(=O)O (configuration not stated) -0.08, CCCCn1c(N)c(N(CC(C)C)C(=O)c2cnc(C)cn2)c(=O)[nH]c1=O, O=C(NC1CCCCC1)c1ccc(-c2ccc(Cl)cc2)o1 -3.97, COc1ccc(CCNc2nc(-c3cccc(NC(C)=O)c3)cs2)cc1OC -0.02, Cc1ccc(C(C(=O)NC2CCCC2)N(Cc2ccco2)C(=O)CCC(=O)Nc2ccccn2)cc1 (configuration not stated) -1.92, COc1ccccc1NC(=O)CSc1nnc(C)n1CC1CCCO1 (configuration not stated), CCN(C(=O)COC(=O)c1sccc1C)c1c(N)n(Cc2ccccc2)c(=O)[nH]c1=O, COc1ccc(-c2n[nH]c(C)c2-c2ccccc2OC)c(O)c1, CCOc1ccc(C(=O)Nc2cc(Cl)ccc2-n2cncn2)cc1OC -0.08, O=C(Nc1ccccc1)N1CCN(C(=O)Nc2ccccc2)CC1, Cc1cccc(N2CCN(C(c3ccccc3)c3nnnn3CC3CCCO3)CC2)c1C (configuration not stated) -1.18, CC1(c2ccccc2)CC(C)(C)N(C(=O)c2cc([N+](=O)[O-])cc([N+](=O)[O-])c2)c2ccccc21 (configuration not stated) -1.63, COc1cc(OC)cc(C(=O)NNC(=O)CNC(=O)c2ccc(Br)o2)c1 -1.49, O=C1[C@H]2[C@@H](c3ccc(Cl)cc3)N3C(=O)N(c4cccc(F)c4)C(=O)[C@@]3(Cc3ccccc3)[C@H]2C(=O)N1C1CCCCC1, COc1ccccc1CCNC(=O)CN1C(=O)NC2(CCCC2)C1=O, COc1cc(C(=O)N(C)Cc2cccc(OC)c2OC)ccc1OCC(=O)Nc1cccc(C(F)(F)F)c1 -4.11, Cc1ccc(S(=O)(=O)Oc2ccc(/C=N/NC(=O)c3ccncc3)cc2)cc1 -0.5, CCc1noc(C)c1C(=O)N1CCCSC1=Nc1ccccc1OC, CCCc1nc(SCC(=O)Nc2ccc(S(=O)(=O)N(C)C)cc2)c2ccccc2n1, COc1ccc(OCCCC(=O)OC(C)C(=O)Nc2ccccc2[N+](=O)[O-])cc1 (configuration not stated) -0.14, CC1(c2nnc(Cc3ccccc3)o2)CC(c2ccccc2F)=NO1 (configuration not stated), O=C(NCc1ccccn1)Nc1ccc(Cl)cc1, COc1ccc2c(c1)C(=O)Nc1cc(Cl)ccc1N2, COCCNC(=O)COc1ccccc1C -1.11, Nc1c(-c2ccccc2)nnn1Cc1ccccc1, O=C(c1ccccc1Oc1ccccc1)N1CCN(c2ccc(F)cc2)CC1 -3.32, CC(C)(C)n1nnnc1C(c1cccs1)N(Cc1cccnc1)CC1CCCO1 (configuration not stated) -0.68, CCOc1ccc(C(C)=O)cc1COC(=O)CNC(=O)c1cccs1, CCCCn1c(N)c(N(CC(C)C)C(=O)c2cccc(S(=O)(=O)N3CC(C)OC(C)C3)c2)c(=O)[nH]c1=O (configuration not stated), CCC1CCC/C1=N\NC(=O)c1ccc(Cl)cc1 (configuration not stated), Cc1cccc(C(C)C)c1NC(=O)COC(=O)C1CC(=O)N(Cc2ccccc2)C1 (configuration not stated), CCCCn1c(N)c(N(Cc2ccccc2OC)C(=O)COc2cc(C)ccc2Cl)c(=O)[nH]c1=O -0.97, O=C1[C@H]2[C@@H](c3ccc(F)cc3)N3C(=O)N(c4ccc(C(F)(F)F)cc4)C(=O)[C@@]3(Cc3ccccc3)[C@H]2C(=O)N1C1CCCCC1 -0.02, COc1ccc(OC(C)C(=O)NCCc2nc3ccccc3[nH]2)cc1 (configuration not stated), COc1ccc(C(CNC(=O)COc2ccc([N+](=O)[O-])cc2)N2CCCCC2)cc1 (configuration not stated) -0.69, COc1ccc(S(=O)(=O)N2CCCCC2)cc1NC(=O)C1CC(=O)N(c2ccc3c(c2)OCCO3)C1 (configuration not stated) -0.27, Cc1cc(NC(=O)C(C)SCC(=O)Nc2ccccc2N2CCCCC2)no1 (configuration not stated), COc1ccc(NC(=O)CN(C)C(=O)/C=C/c2cn(Cc3ccccc3)nc2-c2cccnc2)cc1 -0.04, CC(OC(=O)CNC(=O)c1cccc(F)c1)C(=O)NC1CCCCC1C (configuration not stated), COc1ccc(N2CCN(S(=O)(=O)c3cc4c5c(c3)C(C)C(=O)N5CCC4)CC2)cc1 (configuration not stated), O=C(COc1cccc(Cl)c1)NCc1ccccc1, O=C(COC(=O)Cc1ccccc1F)NNC(=O)c1ccc(Cl)cc1, COc1ccccc1NC(=O)C(C)OC(=O)c1ccc(-n2cnnn2)cc1 (configuration not stated), Clc1ccc(CSc2nnc(/C=C/c3ccccc3)o2)c(Cl)c1 -5.38, O=C(COC(=O)c1ncc(Cl)c(Cl)c1Cl)NCc1cccs1 -2.02, O=C(CCC1CCCCC1)Nc1cc(C(F)(F)F)ccc1N1CCOCC1 -0.87, O=C1OC(c2ccc(Cl)cc2)=N/C1=C\c1cccnc1 -0.06, OCCCNc1nc(-c2ccccc2)c2cc(Cl)ccc2n1, CCC1(c2ccccc2)NC(=O)N(CC(=O)c2ccc3c(c2)OCO3)C1=O (configuration not stated), CN1CCN(C(=O)C2=C[C@H](c3ccc4c(c3)OCO4)C[C@H](OCc3ccc(CO)cc3)O2)CC1 -0.01, O=C(COC(=O)Cc1c[nH]c2ccccc12)NCCc1ccccc1 -0.71, CCOc1ccc(/C=C/C(=O)N(CC)CC(=O)NCc2cccs2)cc1OC, COc1ccc(C(=O)N(Cc2ccccc2)c2ccc(C)cc2)cc1S(=O)(=O)N1CCOCC1 -0.58, COC(=O)[C@@]12CCCN1[C@H](c1ccc(-c3ccc(F)cc3)c(OC)c1)[C@H]1C(=O)N(C)C(=O)[C@H]12, COc1ccc(C(=O)OCC(=O)Nc2ccc3[nH]c(=O)[nH]c3c2)c(OC)c1OC -0.64, CC(=O)O[C@H]1CC[C@@]2(C)[C@@H](CC[C@@H]3[C@@H]2CC[C@]2(C)[C@@H](C(C)(C)O)C[C@@H]32)C1, O=C(NC1CCCC1)C(c1ccco1)N(C(=O)c1csnn1)c1ccccc1 (configuration not stated), COc1cccc(CC(=O)Nc2nc(-c3ccc(OC)c(OC)c3)cs2)c1, CCOC(=O)c1c(C)[nH]c(C(=O)OCC(=O)c2ccc(OC)cc2OC)c1C -0.07, O=C1c2oc3ccc(Br)cc3c(=O)c2C(c2cccc(F)c2)N1CCO (configuration not stated) -4.46, Cc1ccc(N2C(=O)CC(Nc3cccc4ccccc34)C2=O)cc1 (configuration not stated) -1.06, CC(C)(C)[C@H]1C=C(C(=O)NCc2ccccc2)O[C@@H](OCc2ccc(CO)cc2)C1 -1.3, CCN1C(=O)/C(=c2\s/c(=C3\Sc4ccccc4N3C)c(=O)n2C)N(C)C1=S, O=C(CN1CCC(O)(c2ccccc2)CC1)Nc1ccc2c(c1)OCCO2, Fc1cccc(Cl)c1CSc1ccc(-c2ccco2)nn1 -0.68, CCCCCCCNC(=O)C1(CC2CC(c3cccc(Br)c3)=NO2)CCN(C(=O)c2cc(OCC)c(OCC)c(OCC)c2)CC1 (configuration not stated) -2.53, O=C1N[C@@H](Cc2ccccc2)C(=O)N2[C@H]1C[C@]1(Br)c3ccccc3N(S(=O)(=O)c3ccccc3)[C@H]21
